Bioassay records deposited in PubChem by National Center for Advancing Translational Sciences (NCATS).
Imprint erasure = inducers of genomic imprint erasure in mouse ES cells | mouse ES Peg3-LacZ reporter, beta-gal luminescence, 40 h | Potency, µM (doses to about 60.7 µM), hits mostly activators | 110,000 compounds, 0.02% hits | AID 1948
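Each well holds 300 Peg3LacZ-Neo (maternal) female ES cells incubated 40 h at 37C, 5% CO2. LacZ is measured by BetaGlo luminescence, with AC50 and maximum efficacy derived from dose-response curves.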
p53ts 32C tox = kills p53ts cells at the permissive temperature. 130,000 compounds, 0.93% hits. Potency, µM (titrated, usually from 46.1 µM), most hits filed as cytotoxic. H1299-p53A138V at 32C, ATP luminescence viability, 24 h. AID 924; further: nearly all actives have a fitted effect of over 55% in size
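Cells: H1299 p53ts (A138V), 600/well, pre-incubated 16–30 h at 37C. Cpd up to 46 uM, 24 h, 32C. Readout: ATPlite luminescence, 20 min RT. Normalization: DMSO vs tamoxifen 100 uM. AC50 by Hill equation.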
IkB sig inh = inhibitors of IkB signaling in ABC-DLBCL cells. Potency, µM (series often up to 57.1 µM). ABC-DLBCL IkBa-CBG/CBR dual luciferase ratio, 4 h; response scale: scaled: untreated 0%, proteasome inhibitor 100%. 110,000 compounds, 0.04% hits; active means well fitted curve in the direction sought with a large enough effect in the signal ratio, not every such curve was filed as active; inconclusive means small, poorly fitted or top-dose-only effect, or a change in a side signal; the % refers to the signal ratio;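 further: the direction sought is a rising ratio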
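Luminescence ratio of IκBα-fused green versus native red beetle luciferase in OCI-Ly3 cells, 4 h post-doxycycline with compound; red signal alone, scaled from basal (0%) to zero light (-100%), flagged nonspecific or cytotoxic effects.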
p53ts 39C kill = kills p53ts cells at the nonpermissive temperature; Potency, µM (highest dose often 46.1 µM), most hits filed as cytotoxic; 130,000 compounds, 1.5% hits; H1299-p53A138V viability at 39C, ATP luminescence, 24 h; further: nearly all actives have a fitted effect of over 55% in size
A number is an active result; n = inactive; u = inconclusive; x = not tested or not shown; ! = not active in a repeat; [ ] = dose if it differs, or a comment. The list is not random: actives were taken first. Their share in the collection is about 1.8%. Unless noted, the call rests on the fitted dose curve; in most records, active means well fitted curve in the direction sought with a large enough effect; inconclusive means small, poorly fitted or top-dose-only effect, or another doubt; inactive means no such curve, though single readings can be large; an effect the other way counts as inactive or inconclusive.

SMILES | Imprint erasure | p53ts 32C tox | IkB sig inh | p53ts 39C kill
CN(C)C(=O)c1ccc(-c2nccc(-n3ccnc3)n2)cc1 | n | n | n[11.4 µM] | n
Cc1ccc(S(=O)(=O)N(CC(=O)O)c2cccc(Cl)c2)cc1 | x | n | x | n
CCCCOc1cccc(C(=O)Nc2cc(NC(=O)c3ccco3)ccc2OC)c1 | n[10.9 µM] | n | u | n
CCc1cccc(NC(=O)c2cc3c(=O)[nH]c4ccccc4c3n2C)c1 | n[10.9 µM] | n | n | u
O=C(Cn1ncc2c3ccccc3n(Cc3ccccc3F)c2c1=O)NC1CCCCCC1 | n[10.9 µM] | n | n | 7.9µM
NC(=O)C1CCN(C(=O)c2ccc(NC(=O)c3nsc4ccccc34)cc2)CC1 | n[10.9 µM] | 2µM | u | 2.5µM
Clc1ccccc1C(c1ccccc1)(c1ccccc1)n1ccnc1 | n | n | n | 25µM!
O=C(Nc1ccc2c(c1)OCCO2)c1ccco1 | n | 16µM | n | 13µM
COC(=O)c1ccc(Nc2nnc(-c3ccc(C)c(S(=O)(=O)N4CCN(C)CC4)c3)c3ccccc23)cc1 | n[10.9 µM] | n | u | n
Cc1cc(C(=O)Nc2sc3c(c2C#N)CCCC3)no1 | n | 6.3µM | n | 13µM
CCn1cc(C(=O)NCc2ccccc2)c(=O)c2cc(S(=O)(=O)N3CCOCC3)ccc21 | n[10.9 µM] | n | u | n
CCc1ccc(-n2nc(C)c3c(C(=O)N4CCN(c5cccc(Cl)c5)CC4)cc(C)nc32)cc1 | n[10.9 µM] | n | u | u
c1ccc(-c2csc(-c3nc4ccccc4[nH]3)n2)cc1 | n | 7.9µM | x | 16µM
CCOc1ccc(Nc2nc(-c3cccc(Cl)c3)c3c(n2)-c2ccccc2OC3)cc1 | n[10.9 µM] | u | n | 10µM
CCCCCn1c(=N)n(CC(O)COc2ccccc2OC)c2ccccc21 (stereo not drawn) | n | u | u | 20µM
CCCCCCC#CC1C=CC(OC(C)=O)C(COC(C)=O)O1 (stereo not drawn) | x | n[9.22 µM] | x | n[9.22 µM]
CSc1nc(N)c2ncn([C@@H]3O[C@@H](COP(=O)(O)OP(=O)(O)O)[C@@H](O)[C@H]3O)c2n1 | x | n | n | n
CCCCN(C)CCCNC(=O)c1cc(-c2ccc(Br)s2)nc2ccccc12 | n[10.9 µM] | n | n | 13µM
O=c1n(Cc2ccc(Cl)cc2)c2ccccc2c2nc(-c3ccccc3)nn12 | n[10.9 µM] | n | n | n
Cc1cc(N2CCN(C)CC2)nc2ccc(NC(=O)Nc3cccc(Cl)c3)cc12 | n[10.9 µM] | u | n | 25µM
Cc1ccc(Nc2cc(C)nc3nc(Cc4ccc(Cl)cc4)nn23)cc1 | n[10.9 µM] | n | u | n
O=C(Nc1ccccc1F)c1nc(S(=O)(=O)Cc2ccccc2F)ncc1Cl | n[10.9 µM] | u | u | 4µM
CCCN(CCC)CC(O)Cn1cc(/C=C/C(=O)c2ccc(Br)cc2)c2ccccc21 (stereo not drawn) | n[10.9 µM] | n | u | 7.9µM
Nc1nc2c(s1)CCc1c-2cnn1-c1ccccc1 | n | 12.6µM | u | 10µM
COc1ccc(-c2cc(C(F)(F)F)nc(SCCC(=O)Nc3cc(C)ccc3O)n2)cc1 | n[10.9 µM] | n | u | 10µM
SMILES | Imprint erasure | p53ts 32C tox | IkB sig inh | p53ts 39C kill
CNCC[C@@H](Oc1ccccc1C)c1ccccc1 | n | n | n | n
Cc1ccc(N2CCN(S(=O)(=O)c3nnc(NC(=O)c4cccc(F)c4)s3)CC2)cc1 | n[10.9 µM] | n | u | n
COc1ccc2c(c1OC)C(=O)N1c3cccc(Cl)c3C(=O)OC21 (stereo not drawn) | n | n | n | n
CCc1ccccc1NC(=O)c1cc(-c2ccc(Cl)s2)nc2ccccc12 | n[10.9 µM] | u | u | 10µM
O=C(Nc1ccccc1F)c1nc(SCc2ccc(F)cc2)ncc1Cl | n[10.9 µM] | n | n | n
Cc1ccc2nc(NC(=O)c3cccs3)sc2c1 | x | u | u | 7.94µM
CCC(C)NC(=O)CCc1c(C)nc2cc(-c3ccc(OC)cc3OC)nn2c1C (stereo not drawn) | n[10.9 µM] | n | u | n
COc1ccc(Nc2nc(-c3cccc(Cl)c3)c3c(n2)-c2ccccc2OC3)cc1 | n[10.9 µM] | n | n | n
COc1ccccc1-c1nc(-c2ccc(C)nc2OC)no1 | n | u | n | u
Cc1ccc(C(=O)Nc2ccc(C(=O)OCc3cc(=O)n4ccsc4n3)cc2)cc1 | n[10.9 µM] | n | n | n
Cc1nnc(SCC(=O)NCc2cccc(F)c2)c2nn(-c3ccccc3)c(C)c12 | n[10.9 µM] | n | n | n
CCCCNC(=O)c1cnn2c(C)c(Cc3c(C)cc(C)cc3C)c(C)nc12 | n[10.9 µM] | u | u | 16µM
CCCCOc1ccccc1C1CC(=O)Nc2cc(C)c(C)cc21 (stereo not drawn) | n[10.9 µM] | n | n | 10µM
Cc1ccccc1/C=C\C1=NCCN1 | x | n | n | n
CN(C)C(=O)c1ccc(-c2nc(Nc3ccccc3)c3ccccc3n2)cc1 | n | u | n[11.4 µM] | u
CCCS(=O)(=O)NCCc1csc(-c2cccnc2)n1 | n | n | n | n
O=C(/C=C/Nc1ccc(F)cc1)c1ccco1 | n | 7.9µM | u | 13µM
Cc1ccc(Nc2nc3nonc3[nH]c2=O)cc1C | n | 13µM | u | 10µM
O=C(O)c1cc(S(=O)(=O)Nc2cccc(Cl)c2)ccc1O | x | n | x | n
O=C(Nc1ccc2oc(-c3ccccc3F)nc2c1)c1ccc2c(c1)OCCO2 | n | 12.6µM | u | n
CN1[C@@H]2CC(OC(=O)[C@@H](CO)c3ccccc3)C[C@@H]1[C@H]1O[C@H]12 (stereo partly drawn) | n[10.9 µM] | x | n[11.4 µM] | x
CC(C)CN1CC[C@@]2(CCCN(C(=O)c3ccco3)C2)C1 | x | n | n[11.4 µM] | n
CN(C)S(=O)(=O)c1ccc2nc(NC(=O)c3cccnc3)sc2c1 | n | 16µM | n | u
Cc1ccccc1Nc1c(-c2ccc(N3CCOCC3)cc2)nc2ccc(Cl)cn12 | n[10.9 µM] | u | u | 10µM
CC(C)(C)OC(=O)N1CCC(c2c(C(=O)NCCN3CCC(Cc4ccccc4)CC3)cnn2-c2ccccc2)CC1 | n[10.9 µM] | u | n | 32µM
SMILES | Imprint erasure | p53ts 32C tox | IkB sig inh | p53ts 39C kill
COc1cccc(NC2CC(=O)N(CCc3ccccc3)C2=O)c1 (stereo not drawn) | n | n | n | n
CNC1=C(Br)C(=O)c2ccncc2C1=O | n | 0.79µM | x | 2µM
COc1ccc(-c2cnn(-c3ccccc3)c2N)cc1OC | n | n | u | n
Cc1[nH]c2ccccc2c1C1(O)C(=O)N(Cc2ccccc2)c2ccc(Br)cc21 (stereo not drawn) | n[10.9 µM] | n | u | 13µM
O=C(CCc1ccccc1)Nc1ccc(NC(=O)c2ccco2)cc1 | n | n | n | n
CC(=O)[C@H]1CC[C@@H]2[C@]1(C)CC=C1[C@@]23C=C[C@]2(C[C@H](O)CC[C@@]12C)[C@H](C(=O)O)[C@@H]3C(=O)O | n[10.9 µM] | x | x | x
OCCNCCCOc1cccc(Cl)c1Cl | n | u | n | 13µM
COc1ccc(OCC(O)Cn2c(=N)n(CCN3CCCCC3)c3ccccc32)cc1 (stereo not drawn) | n | n | n | 13µM!
COc1ccccc1N1CCN(Cc2cc(Br)c(O)c3ncccc23)CC1 | n | n | u | 16µM
Cc1cccc(C)c1NC(=O)c1cc2sccc2n1Cc1ccc(F)cc1 | n[10.9 µM] | n | n | 13µM
